A selection: hits, their analogues and other compounds. The true share with any hit is near 21%.
HCV inh – HCV inhibition; Huh7.5.1 HCVcc-Cre infection, luciferase reporter, 44 h; Potency, µM (top dose mostly 41.8 µM), inactives show at the top dose activity change, negative = inhibition, usual class: inhibitors; hit rate 3.4% among 340,000; AID 651820; also: potency is read from the fitted curve at half-maximal effect; % is scaled to controls: 0 for no effect and ±100 for the full control effect
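Cells seeded at 1,000/well and cultured 4 h, then compounds added followed by HCVcc-Cre virus (~0.5 moi). After 44 h further culture, luciferase substrate was added, plates held 15 min at room temperature, and luminescence read for 15 sec.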
Shiga toxin inh – Shiga toxin inhibition. Vero cells, Shiga toxin protein synthesis inhibition reporter. inhibition, % at 38.7 µM. hit rate 9.2% among 290,000. AID 2315; in the data active = inhibition mostly above about 28%, no sharp cut-off; inactive = mostly below about 43%; also: 0% is about no effect
Pf growth 96h – P. falciparum growth inhibition at 96 hours; P. falciparum luciferase reporter growth, 96 h; Potency, µM (titrated, usually from 28.7 µM), without a hit: top-dose activity change, negative = inhibition, usual class: inhibitors; hit rate 6.9% among 320,000; also: potency is read from the fitted curve at half-maximal effect; % is scaled to controls: 0 for no effect and ±100 for the full control effect
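Luminescence readout: decreased luciferase signal marks inhibited growth of reporter-expressing P. falciparum in infected red cells (2% hematocrit, 0.05% parasitemia final), exposed to compound two generations (96 h, 37 C, 5% CO2).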
CHX counter – affects cycloheximide protein synthesis inhibition readout, counter-screen. hit rate 12% among 300,000. AID 2314. max response, %. cell reporter, cycloheximide protein synthesis inhibition counterscreen; in the data active = max response mostly above about 13%, no sharp cut-off; inactive = mostly below about 14%; also: read at 38.3 µM for the half of the compounds with a filed dose; 0% is about no effect
HCMV inh – inhibitors of human cytomegalovirus | HFF cells, HCMV-luciferase reporter, 72 h; stronger effect = lower value | activity change, negative = inhibition, % at 57.5 µM | hit rate 4.5% among 410,000 | AID 1259415; in the data active = activity change below about -60%; inconclusive = no clear call, values can overlap the other calls; inactive = above about -39%; also: % is scaled to controls: 0 for no effect and ±100 for the full control effect
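Human foreskin fibroblasts infected with luciferase-reporter HCMV at MOI 1 PFU/cell, compounds at two doses. Luciferase measured 72 h post infection; normalized to buffer-only basal and Salinomycin (10uM) controls.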
Pf growth 48h – P. falciparum growth inhibition at 48 hours (one generation); P. falciparum luciferase growth in erythrocytes, 48 h; Potency, µM (series often up to 28.7 µM), inactives show at the top dose activity change, negative = inhibition, most hits filed as inhibitors; hit rate 5.9% among 310,000; AID 504832; also: potency is read from the fitted curve at half-maximal effect; % is scaled to controls: 0 for no effect and ±100 for the full control effect
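Compounds are pin-transferred into medium, infected erythrocytes (2% hematocrit, 0.1% parasitemia final) are added, and plates sit one parasite generation at 37 C in 5% CO2. Detection reagent is then added and luminescence measured.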
* = called active by the depositor; ? = inconclusive; nt = no result given. Unless noted, calls follow the shape of the dose curve; as a rule, active = well fitted inhibition curve with a large enough effect; inconclusive = small, poorly fitted or top-dose-only effect, or another doubt; inactive = no such curve, though single readings can be large or run the other way.

SMILES	HCV inh	Shiga toxin inh	Pf growth 96h	CHX counter	HCMV inh	Pf growth 48h
C=CCN(CC=C)c1ncnc2[nH]ncc12	-5.4%	nt	nt	nt	-86.0*	nt
Cc1nc2nc(CNC(=O)OC(C)(C)C)nn2c(C)c1CCC(=O)NCc1ccc(F)cc1	nt	nt	nt	nt	-9.1	nt
O=C(C[n+]1cccc(CNC(=O)c2ccc(OC(F)F)cc2)c1)Nc1ccc(SC(F)F)cc1	?	9.4	0.165µM*	2.5	39.8	1.65µM*
COc1ccc2ccccc2c1/C=N\NC(=O)c1cccnc1	?	nt	nt	nt	18.2	nt
Cc1cccc(C(=O)Nc2cc3c(cc2N2CCCCC2)n(C)c(=O)n3C)c1	nt	nt	nt	nt	18.7	nt
CCN(CC)C(=O)C1CC(=O)N(c2ccc(OC)cc2)C1c1ccc(OC)cc1 (stereo unspecified)	-8.1%	-3.9	nt	8.6	6.7	?
O=C(CCN1CCC(c2ccc(Cl)s2)=N1)c1ccc(Cl)s1	9.8%	-3.3	60.0%	13.9	-11.9	0.0%
ClC(/C=N/n1cnnc1)=C/c1ccccc1	?	5.5	11.7µM*	1.0	42.2	11.7µM*
C[C@@]12C=CC(=O)C=C1CCC1C3CC(O)[C@@](O)(C(=O)CO)[C@]3(C)CC(O)[C@]12F (stereo partly specified)	nt	nt	9.3%	nt	nt	-6.7%
CCOC(=O)c1ccc(C(=O)OCC)nc1	0.9%	35.3*	23.5%	16.3*	6.7	10.2%
CCc1cc2c(=O)n(Cc3ccco3)c(SCc3c(C)noc3C)nc2s1	10µM*	42.2*	?	12.3*	74.7	?
Cc1ccc(C(=O)Nc2ccc(C(=O)/C=C/c3cccs3)cc2)cc1	-16.3%	73.3*	50.5%	52.4*	0.8	132.6%
Cc1cc(=O)oc2cc(OCC(=O)OCC(=O)NCCc3ccccc3)ccc12	10.7%	-1.6	-23.5%	1.4	-8.0	?
O=C(CSc1nnc(-c2cc3ccccc3cc2O)n1Cc1ccco1)N1CCc2ccccc2C1	?	-23.6	1.65µM*	-1.6	-2.8	nt
CC(C)(C)c1ccc(C(=O)Nc2ccccc2C(=O)NCCN2CCOCC2)cc1	6.0%	35.5	-13.8%	13.1*	34.3	12.2%
Cc1cccc(/C=C2/C(=O)/C(=C/c3ccccc3C)C3CCC2N3C)c1 (stereo unspecified)	-8.2%	16.6	?	-0.7	?	?
O=C(Nc1nccs1)C1CC=CCC1C(=O)OCC(F)(F)C(F)F (stereo unspecified)	11.5%	nt	-29.5%	nt	2.7	-15.8%
COC(=O)C1C(c2ccccc2)C(C(=O)OCc2ccco2)C1c1ccccc1 (stereo unspecified)	?	124.6*	-4.3%	72.1*	10.3	10.4µM*
COc1cccc2cc(C(=O)C3=C(O)C(=O)N(CCN(C)C)C3c3ccc(Cl)cc3)oc12 (stereo unspecified)	18.8%	-9.9	4.9%	-3.2	?	2.2%
Cc1ccc2nc(N/N=C\c3ccc([N+](=O)[O-])o3)nc(-c3ccccc3)c2c1	?	-3.3	?	-2.5	?	nt
O=C1c2ccccc2C(=O)N1CCC1=CCCCC1	20.3%	88.6*	41.6%	40.6*	38.9	nt
CC1(C)Cc2ccccc2-c2nnc(SCC(=O)N3CCN(c4ccccc4)CC3)n21	?	-7.2	nt	1.2	-92.4*	-23.2%
Cc1ccc(C(=O)NC(=C(Cl)Cl)S(=O)(=O)c2ccccc2)cc1	11.2µM*	161.0*	34.8%	102.9*	-69.6*	0.0%
COc1ccc(-c2noc(CSc3nnc(Cc4ccccc4)n3-c3ccc(Cl)cc3)n2)cc1	14.1µM*	-6.6	?	-1.0	-2.3	nt
O=C(Nc1ccccc1)OCc1ccccn1	5.1%	57.0*	284.3%	26.0*	5.9	89.2%
CC1CC(C)CN(C(=O)Cn2nnc(-c3ccc(Br)cc3)n2)C1 (stereo unspecified)	14.4%	-3.2	-13.4%	7.2	74.3	0.0%
Cc1ccc(C)c(S(=O)(=O)c2cn(C)c3cc(N4CCCCC4C)c(F)cc3c2=O)c1 (stereo unspecified)	nt	nt	nt	nt	-14.8	nt
COc1ccc(CN2C(=O)c3cccnc3C2=O)cc1S(=O)(=O)N1CCCC(C)C1 (stereo unspecified)	10.3%	-3.7	14.7µM*	-3.5	-14.4	-15.8%
